RTF Ca sens act – increases calcium sensitivity of human cardiac regulated thin filaments. IANBD-labeled TnC RTF fluorescence at EC20 calcium; 0% EC20 calcium, 100% full calcium. activation, % at 7.2 µM. AID 493008. P19429+P45379. 340,000 tested, 0.24% active;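 active = activation above the mean over all tested compounds plus 3 SD, cut at about 30% in these data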;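 also: rise in fluorescence read as greater calcium sensitivity of cardiac thin filaments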
Keap1-Nrf2 PPI – Keap1-Nrf2 (human) interaction inhibition; Q14145; Keap1 Kelch-Nrf2 peptide fluorescence polarization, 1536-well; inhibition, % at 9.4 µM; 340,000 tested, 0.15% active; AID 504523; in the data active = inhibition above about 12%;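 also: human Keap1 Kelch domain with fluorescein labeled Nrf2 9mer peptide probe; 0% = neutral control wells and 100% = peptide positive control; higher means more block of Keap1 binding to Nrf2 peptide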
Target sequence (Q14145 whole entry, looked up, the tested form may be a part): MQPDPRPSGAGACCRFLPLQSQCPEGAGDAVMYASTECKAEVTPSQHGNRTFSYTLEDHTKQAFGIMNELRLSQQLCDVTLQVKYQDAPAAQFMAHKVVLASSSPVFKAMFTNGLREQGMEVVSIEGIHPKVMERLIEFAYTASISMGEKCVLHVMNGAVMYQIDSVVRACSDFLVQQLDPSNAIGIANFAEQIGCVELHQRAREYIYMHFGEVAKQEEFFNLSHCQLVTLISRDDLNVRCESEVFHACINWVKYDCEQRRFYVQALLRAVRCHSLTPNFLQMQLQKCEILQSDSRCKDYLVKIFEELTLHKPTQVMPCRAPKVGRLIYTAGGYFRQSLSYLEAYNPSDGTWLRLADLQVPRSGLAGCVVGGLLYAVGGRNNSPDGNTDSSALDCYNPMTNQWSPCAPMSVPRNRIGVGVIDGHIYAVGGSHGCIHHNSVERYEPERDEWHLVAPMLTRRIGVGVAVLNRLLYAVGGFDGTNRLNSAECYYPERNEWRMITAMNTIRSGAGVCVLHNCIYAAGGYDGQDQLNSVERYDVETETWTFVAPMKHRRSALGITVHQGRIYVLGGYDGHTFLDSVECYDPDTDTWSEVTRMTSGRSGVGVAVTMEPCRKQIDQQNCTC
Cardiac RTF inh – cardiac RTF calcium desensitization; P19429+P45379; IANBD-labeled cardiac RTF, Ca2+ fluorescence; inhibition, % at 7.15 µM; 340,000 tested, 0.12% active;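 active = inhibition above the mean inhibition of all tested compounds plus 3 SD, cut at about 17% in these data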;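 also: assay run at fixed EC70 calcium of 1.6 mM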
EBV gp42 block – blocks Epstein-Barr virus glycoprotein 42 binding. 220,000 tested, 0.42% active. inhibition, % (tested at 21.74 µM). AID 1085. Fluorescence polarization binding assay, mP read-out; in the data active = inhibition above about 50%
C-LANA FP – blocks KSHV LANA C-terminal domain binding to DNA. 340,000 tested, 0.078% active. MBP-C-LANA/FAM-LBS DNA binding, fluorescence polarization. inhibition, % at 9 µM. AID 504423;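 active = highest replicate inhibition at or above 60% at 9 µM, even if other replicates fall short; inactive = all replicates below 60% inhibition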;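 also: 0% = neutral control wells and 100% = 4 µM acridine orange control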
E coli Lon inh – inhibitors of E. coli Lon protease. P0A9M0. 360,000 tested, 0.42% active. purified E. coli Lon protease, fluorescence polarization. AID 602123. inhibition, % at 7.94 µM; in the data active = inhibition above about 13%, passing the limit was not always enough;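 also: 0% = enzyme with probe and DMSO and 100% = no enzyme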
Keap1 Kelch bind – binds and thermally shifts human Keap1 Kelch domain. AID 651823. Keap1 Kelch thermal shift, delta Tm; active compounds read high. 400 tested, 8% active. shares compounds with Keap1-Nrf2 PPI. max delta Tm, degrees C; in the data active = max delta Tm above about 0.48 degrees C
Dye-only ctr – counter-screen for Keap1 thermal shift hits: dye-only artifacts. shares compounds with Keap1-Nrf2 PPI. Sypro Orange dye-only thermal melt, no protein, delta Tm; top dose 26 µM. delta Tm, degrees C (test concentration not listed). 140 tested, under 10 active. AID 651858;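 active = at highest dose tested, delta Tm positive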
* = called active by the depositor; . = no result shown. Most compounds without a hit are left out; they make up all but 0.98% or so of the library.

SMILES	RTF Ca sens act	Keap1-Nrf2 PPI	Cardiac RTF inh	EBV gp42 block	C-LANA FP	E coli Lon inh	Keap1 Kelch bind	others
COc1ccc(OC)c(C(=O)c2coc3ccc(O)c(CN(C)C)c23)c1	0.9	18.6*	-4.3	.	8.8	1.6	-0.11
NC(=O)c1cc2ccc(O)cc2oc1=NCc1ccccc1	60.2*	16.1*	-66.5	107.9*	21.6	-7.5	-0.14	Dye-only ctr=-26
COc1cccc(NC(=O)CN(C)CC(=O)NCc2ccco2)c1	-6.8	24.0*	2.8	.	80.8*	5.4	-0.07	Dye-only ctr=-22.4
O=C(NC1(O)C(=O)c2ccccc2C1=O)c1c(Cl)cccc1Cl	.	19.5*	.	-4.7	.	5.7	-0.07	Dye-only ctr=-24.4
COc1ccc(OC)c(S(=O)(=O)Nc2ccc(F)cc2)c1	-7.8	12.3*	-1.2	-17.4	3.0	-5.7	-0.08
CS(=O)(=O)Oc1ccc2c(c1)O/C(=C\c1cccnc1)C2=O	0.7	0.8	-2.6	-8.2	-2.0	6.5	.
COc1ccc(OCc2cc(C(=O)N3CCCC(O)C3)no2)c2ccccc12 (configuration not stated)	-3.5	-0.6	2.8	.	-0.8	-2.7	.
COc1ccc([C@H]2C[C@H](n3cc(C4CC4)nn3)[C@@H](O)CN2C(=O)C2CCCCC2)cc1	.	.	.	.	.	-0.5	.
CC(=O)Nc1c(N)c2ccccc2oc1=O	-0.1	14.0*	-1.7	-5.6	5.0	-5.7	-0.16	Dye-only ctr=-25.7
CN(C)S(=O)(=O)c1ccc2c(c1)C(=O)c1cc(S(=O)(=O)N(C)C)ccc1CC2	0.1	1.2	-6.7	.	-0.4	-1.7	.
Cc1cccc(N2C(=O)c3cccc4c(N5CCCCC5)c([N+](=O)[O-])cc(c34)C2=O)c1C	2.2	-0.8	-4.9	15.4	2.4	-4.2	.
CCOCCCn1c(=NC(=O)c2cccs2)c(C#N)cc2c(=O)n3ccccc3nc21	9.8	22.6*	-20.8	36.3	30.4	0.2	-0.12
CNC(=O)C1CC(=O)N(c2ccc(OCC(=O)Nc3ccc(F)cc3)cc2)C1 (configuration not stated)	4.7	29.9*	-10.3	.	14.6	-2.9	-0.09	Dye-only ctr=-26.1
CCCCC(CC)C(=O)Oc1ccc(O)c(C(C)(C)C)c1 (configuration not stated)	-1.2	14.9*	4.9	0.2	-0.9	1.4	0.05
CC(c1ccccc1)n1c(S(=O)(=O)O)nc2ccccc21 (configuration not stated)	-3.8	-1.8	-1.4	-10.6	-1.1	-2.6	.
CC(=O)Nc1ccc2c(c1)N(C(=O)CN(C)C)c1ccccc1CC2	2.9	122.9*	1.5	-5.3	26.7	4.2	-0.18
Cc1nn(CC(=O)NC(C)C(C)C)c(C)c1S(=O)(=O)N1CCCCC1 (configuration not stated)	3.3	1.1	-9.2	.	-0.3	-3.5	.
Cc1ccc(S(=O)(=O)N2CCC(C(=O)NCCCN3CCCC3=O)CC2)cc1	-2.2	0.2	1.8	.	3.9	6.4	.
Cc1ccc(NC(=O)/C(C#N)=C(\N)C(Cl)(Cl)Cl)nc1	7.4	37.5*	-23.4	137.4*	33.6	2.1	-0.01
O=C(Nc1ccc(C(=O)N2CCN(c3ccc(F)cc3)CC2)cc1)C1=CSCCO1	-0.9	-1.9	-7.6	.	-0.1	8.9	.
Cc1ccc(OC(C)C(=O)N2CCN(c3ccccn3)CC2)cc1 (configuration not stated)	4.3	35.1*	-7.5	.	18.2	-8.8	-0.04
CC(NC(=O)/C(C#N)=C/c1ccc([N+](=O)[O-])o1)c1ccccc1 (configuration not stated)	7.9	-10.7	1.0	.	-0.6	-46.6	.
COc1ccc2nc3ccccc3nc2c1NC(=O)c1ccccc1Cl	-2.3	15.6*	0.0	-10.6	9.4	-10.1	0.07
COCCCN1C(=O)c2ccc(C(=O)Nc3ccc(C)cc3C)cc2C1=O	-5.5	39.1*	-7.8	.	1.8	6.3	-0.14
CCCCNC(=O)C1(C)CCN1C(=O)c1c(F)ccc(C)c1F (configuration not stated)	.	.	.	.	.	-4.8	.
SMILES	RTF Ca sens act	Keap1-Nrf2 PPI	Cardiac RTF inh	EBV gp42 block	C-LANA FP	E coli Lon inh	Keap1 Kelch bind	others
C=CC[C@H](CC(=O)NCCO)C(=O)N[C@@H](COC(=O)[C@@H](CC=C)Cc1ccc(F)cc1)Cc1ccccc1	2.5	-1.2	8.6	.	1.5	0.4	.
CC1(C(=O)NCc2cccs2)CCN1C(=O)Cc1cccc2ccccc12 (configuration not stated)	.	.	.	.	.	1.8	.
CC(=O)Nc1ccc(S(=O)(=O)NC(C)C(=O)OCC(=O)Nc2ccc(F)cc2Cl)cc1 (configuration not stated)	.	.	.	.	.	0.1	.
C=CCOc1ccc(C=NNc2ccc(S(=O)(=O)Nc3ccccc3C(=O)O)cc2[N+](=O)[O-])cc1OC	-9.0	12.8*	-0.3	.	14.1	5.3	0.91*
Cc1c(F)cccc1NS(=O)(=O)c1ccc2c(c1)c(C)cc(=O)n2C	-3.6	-0.1	-2.2	.	-1.7	4.3	.
COc1ccc(C(C)(O)c2nc(-c3ccc(OC)nc3)cs2)cc1 (configuration not stated)	.	.	.	.	.	-8.0	.
C=CCn1cccc(C(=O)Nc2ccc(OC)c(Cl)c2)c1=O	31.8*	48.1*	-8.0	.	-1.7	-0.7	-0.06
O=S(=O)(NCCN1CCOCC1)c1ccc(F)c(Cl)c1	5.6	-1.0	0.3	.	1.9	2.3	.
CN(N=Nc1ccc([N+](=O)[O-])cc1)c1ccccc1	511.4*	113.3*	-7.6	81.9*	100.6*	1.1	0
O=C(O)CCNc1ccc(NCCC(=O)O)c2c1C(=O)c1ccccc1C2=O	6.6	12.8*	-21.7	.	55.1	26.3	0.63*	Dye-only ctr=-26.3
COc1cccc(-n2c(N)c(C#N)c3ccc([N+](=O)[O-])cc3c2=O)c1	.	.	.	11.2	.	.	.
COc1ccc2c(c1)c1nc3ccccc3nc1n2CC(=O)OC(C)C	13.3	24.3*	-8.9	90.8*	29.0	-5.6	-0.1	Dye-only ctr=-28.8
O=C(NC(Cc1cn(Cc2ccccc2)cn1)C(=O)O)OCC1c2ccccc2-c2ccccc21 (configuration not stated)	.	.	.	.	.	-9.9	.
O=C(CSc1nc2ccccc2c(=O)n1CCCN1CCOCC1)Nc1ccccc1OC(F)F	0.3	18.7*	-2.6	.	12.1	4.1	-0.14	Dye-only ctr=-22.8
CC(=O)C1=C(O)C(=O)N(c2ccc(Br)cn2)C1c1ccc(Br)cc1 (configuration not stated)	5.9	-6.3	-8.9	-2.9	-0.3	-7.0	.
CCCN(CC(=O)Nc1ccccc1OC)C(=O)CN1C(=O)NC(C)(C)C1=O	.	.	.	.	.	22.4	.
COC(=O)C1=C(C)NC(C)=C(C(=O)OCC2CCCO2)C1c1ccc(Cl)c([N+](=O)[O-])c1 (configuration not stated)	9.3	3.5	-13.8	.	0.2	-9.4	.
COC(=O)N/N=C/c1cn(Cc2ccccc2Cl)c2ccccc12	-0.9	17.4*	3.2	11.9	1.8	-1.8	-0.17	Dye-only ctr=-23.2
CC1=C(C#N)c2nc(N)c(C#N)c(C)c2/C1=C\c1ccc(-c2ccccc2C(=O)O)o1	-2.9	92.0*	4.0	7.9	16.9	-6.3	2.26*
COc1cc(/C=C2/C(C)=C(C#N)c3nc(N)c(C#N)c(C)c32)ccc1OCC(=O)O	.	-3.1	.	6.0	5.6	.	.
O=C(CSc1ccc2ccccc2n1)NCCCN1CCCC1=O	-0.3	-1.3	-4.2	.	2.0	-6.2	.

Screening results as filed in PubChem BioAssay.
